A selection: hits, their analogues and other compounds. The true share with any hit is near 19%.
Pf growth 96h – P. falciparum growth inhibition at 96 hour, primary screen for plastid delayed-death inhibitors; P. falciparum luciferase reporter growth, 96 h; AID 504834; Potency, µM (highest dose often 28.7 µM), for the others: at the top dose activity change, negative = inhibition, most hits filed as inhibitors; 6.9% of 320,000 active; further: potency means the concentration at half of the fitted maximal effect; on the % scale 0 is the no-effect control and ±100 the full control effect
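P. falciparum expressing integrated firefly luciferase, in erythrocytes at 2% hematocrit, 0.05% parasitemia, incubated with compounds 96 h at 37 C, 5% CO2. Growth inhibition read as loss of luminescence; two-generation exposure targets delayed-death apicoplast inhibitors.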
Pf growth 48h – inhibits P. falciparum growth in the first generation, 48 h | P. falciparum luciferase growth in erythrocytes, 48 h | Potency, µM (highest dose often 28.7 µM), without a hit: top-dose activity change, negative = inhibition, most hits filed as inhibitors | 5.9% of 310,000 active | AID 504832; further: potency means the concentration at half of the fitted maximal effect; on the % scale 0 is the no-effect control and ±100 the full control effect
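Read-out is firefly luciferase luminescence from an integrated reporter in P. falciparum, so falling signal marks reduced parasite growth. Infected erythrocytes were at 2% hematocrit and 0.1% parasitemia (final) in Albumax-supplemented RPMI 1640.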
CHX counter – counter-screen hit for Shiga toxin inhibitors, cycloheximide. cell reporter, cycloheximide protein synthesis inhibition counterscreen. max response, %. 12% of 300,000 active; in the data active means max response mostly above about 13%, no sharp cut-off; inactive means mostly below about 14%; further: read at 38.3 µM for the half of the compounds with a filed dose; 0% is about no effect
SARS PLP yeast – SARS-CoV PLP inhibition in yeast | S. cerevisiae expressing SARS-CoV PLpro, growth rescue | Potency, µM (series often up to 32.9 µM), without a hit: top-dose activity, positive = growth rescue, hits mostly activators | 0.19% of 330,000 active | AID 485353; calls by dose curve; further: potency means the concentration at half of the fitted maximal effect; 0% is about no effect; nearly all actives have a fitted effect of over 55% in size
Shiga toxin inh – Shiga toxin inhibition. Vero cells, Shiga toxin protein synthesis inhibition reporter. inhibition, % at 38.7 µM. 9.2% of 290,000 active. AID 2315; in the data active means inhibition mostly above about 28%, no sharp cut-off; inactive means mostly below about 43%; further: 0% is about no effect
AMA1 RON2 block – disrupts binding of P. falciparum AMA1 to RON2; 0.2% of 360,000 active; AlphaScreen AMA1-biotinylated RON2 peptide binding; Potency, µM (highest dose often 58.2 µM), for inactives: at the highest dose activity change, negative = inhibition, most hits filed as inhibitors;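 further: potency means the concentration at half of the fitted maximal effect; 0% = vehicle wells and -100% = peptide control; nearly all actives have a fitted effect of over 45% in size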
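AMA1 (3D7) with his tag at 25 nM final met compounds first, then biotinylated RON2 peptide at 25 nM; detection used donor plus acceptor beads, 10 µg/mL apiece, read by AlphaScreen after 30 min at room temperature.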
* = called active by the depositor; i = inactive; ? = inconclusive; . = not tested or not shown; [ ] = remark or other dose. Unless noted, the call rests on the fitted dose curve; in most records, active means well fitted curve in the direction sought with a large enough effect; inconclusive means small, poorly fitted or top-dose-only effect, or another doubt; inactive means no such curve, though single readings can be large; an effect the other way counts as inactive or inconclusive.

SMILES	Pf growth 96h	Pf growth 48h	CHX counter	SARS PLP yeast	Shiga toxin inh	AMA1 RON2 block
COc1ccc(/C=N/NC(=O)c2cccc(NC(C)=O)c2)c(C(=O)O)c1OC	?	?	-1.3	-3.9%	-10.7	4.6%
O=C(COC(=O)c1ccc(S(=O)(=O)N2CCOCC2)cc1)Nc1ccccc1OC(F)F	.	.	.	3.1%	.	9.6%[11.6 µM]
O=C(/C=C/c1ccco1)Nc1ccc(-c2nc3ccccc3[nH]2)cc1	11.7µM*	4.15µM*	-2.6	7.7%	35.7	-2.4%
O=C(O)c1ccc(N/N=C/C=C/c2ccccc2)cc1	130.7%	209.8%	42.0*	-18.5%	54.9*	-2.2%
O=C(C1CC1)N1N=C(c2ccc(F)cc2)CC1(O)C(F)(F)F (centres undefined)	11.7µM*	13.5%	0.1	-1.0%	.	-4.1%
Cc1cc(OC(C)C(=O)N2CCN(c3ccc(F)cc3)CC2)c2c(C)cc(=O)oc2c1 (centres undefined)	-15.4%	?	15.1	-1.5%	-3.7	-2.8%
O=C1C2CC=CCC2C(=O)N1c1ccc(NCCc2cccc(F)c2)c([N+](=O)[O-])c1 (centres undefined)	-38.5%	8.3%	-2.1	-1.3%	-1.5	-8.2%
Clc1ccccc1-c1nnc2sc(-c3ccncc3)nn12	1.9%	.	-3.8	-5.0%	-10.7	2.3%
CCC(=O)N1CCc2cc(S(=O)(=O)NCCC(=O)Nc3cc(C)cc(C)c3)ccc21	41.4%	?	-3.0	7.3%	14.0	-12.9%
Cc1ccccc1C(=O)Nc1ccc(N2CCN(C)CC2)nc1	105.5%	63.1%	21.6*	-0.1%	51.5	-3.2%
C/C=C/C=C\C(=O)Nc1cccc(C2=NOC3(C2)C[C@@H](C(N)=O)N(C(=O)c2cc([N+](=O)[O-])cc([N+](=O)[O-])c2)C3)c1 (some centres undefined)	-92.4%	?	-4.3	5.2%	-17.1	-9.2%
O=C(CSc1nncn1-c1ccccn1)Nc1cccc(Cl)c1	-28.1%	-0.5%	-0.5	-2.5%	-10.5	-11.8%
Cc1ccc(SC2=C(Sc3ccc(C)cc3)C(=O)c3ccccc3C2=O)cc1	0.738µM*	0.415µM*	28.4*	-6.5%	36.7*	?
Cc1ccc(S(=O)(=O)NN2C(=O)c3ccccc3NC2c2ccccc2)cc1 (centres undefined)	?	-1.2%	24.1*	2.8%	98.1*	-2.4%
O=C(N/N=C/c1cccnc1)c1ccc2c(c1)OCCO2	45.6%	77.9%	41.6*	-7.1%	42.3*	-1.7%
O=C(/C=N/O)NCc1ccncc1	-6.5%	12.1%	-2.9	?	0.8	9.9%
O=C(Nc1cccc(Cl)c1)Nc1ccnc(-c2cccnc2)n1	-18.8%	10.4µM*	11.8	1.3%	-3.1	-6.0%
N#CCc1ccc(NC(=O)Nc2cccc(Cl)c2)cc1	0.0%	?	32.0*	5.7%	70.7	-9.9%
O=C(Cn1cc[n+](CC(=O)c2ccc(Cl)cc2Cl)c1)c1ccc(Cl)cc1Cl	?	?	-2.5	0.3%	-3.9	0.0%
COc1ccc(NC(=S)Nc2ccc3snnc3c2)cc1	18.2%	0.5%	24.1*	-1.2%	33.6*	-6.6%
CNc1ccccc1C(C)(C)c1cc(-c2ccc(F)cc2)no1	8.28µM*	?	-7.8	-14.4%	-6.7	-12.5%
CC1CCCCC1NCC(=O)Nc1ccccc1-c1ccccc1 (centres undefined)	14.7µM*	?	-4.0	18.4%	-5.9	?
COc1ccc(N(CC(=O)N2CCc3ccccc32)S(=O)(=O)c2c(C)nn(C)c2C)cc1	8.28µM*	.	-5.3	-0.3%	-6.1	-9.4%
C#CCOCCOCCOCCNc1nc(N2CCN(C(=O)CCCCCCCCCCNC(=O)Cn3cc(CCCCCN)nn3)CC2)nc(N2CCN(C(=O)CCCCCCCCCCNC(=O)[C@H]([C@@H](C)CC)n3cc(CCCCCN)nn3)CC2)n1	?	10.4µM*	.	5.7%	.	?
COc1ccc(C2=CC(c3ccc(Cl)cc3)n3cnnc3N2)cc1OC (centres undefined)	.	10.4µM*	9.2	-8.8%	12.2	50.2%
SMILES	Pf growth 96h	Pf growth 48h	CHX counter	SARS PLP yeast	Shiga toxin inh	AMA1 RON2 block
COc1cc(/C=C2\SC(=S)N(NC(=O)c3ccccc3OC)C2=O)ccc1O	24.5%	-3.0%	17.2*	2.8%	25.7	?
CCCCn1c(CN2CCN(c3cccc(Cl)c3)CC2)nc2c1c(=O)[nH]c(=O)n2C	35.2%	?	-3.0	13.6%	-11.5	-2.8%
O=C(Nc1ccc(S(=O)(=O)N2CCCC2)cc1)c1ccc(Br)o1	25.1%	?	-3.0	-0.9%	28.7	5.6%
O=C(NC1CCCCC1)c1cc(-c2ccco2)on1	11.7µM*	72.2%	36.4*	-4.2%	142.9*	-8.2%
Clc1cccc(-c2nnc(-c3ccccc3)o2)c1	-1.4%	121.3%	36.5*	-9.7%	59.1*	5.6%
Cc1nc(C(=O)N(C)C)nn1-c1ccc([N+](=O)[O-])cc1	16.0%	9.5%	5.8	0.4%	12.0	-3.6%
COC(=O)C1CSC(C(=O)OC)N1C(=O)CN1CC(C)OC(C)C1 (centres undefined)	5.1%	-5.3%	-0.4	-0.7%	-5.2	8.6%
O=c1[nH]c(SCCc2ccccc2)nc2c1CCC2	.	.	.	.	.	-6.3%
NS(=O)(=O)c1ccc(N/N=C/c2ccncc2)cc1	?	6.57µM*	6.7	-0.6%	27.6	0.8%
C=CCNc1ncnc2c1ncn2[C@H]1CN(C2CCCC2)C[C@@H](CO)O1	.	.	.	.	.	6.2%
CC1=C(C(=O)Nc2ccc(C)cn2)C(c2cnn(C)c2)C2=C(CCCC2=O)N1 (centres undefined)	-3.9%	24.7%	-2.3	2.8%	14.3	-18.8%
Cc1ccc(C2=N/C(=C\N3CCCCC3)C(=O)O2)cc1	?	.	73.4*	-11.6%	142.8*	-13.0%
COc1cc(CNc2ccccc2SC)ccc1O	4.6%	13.8%	25.2	2.3%	69.7*	-23.4%
COCCN(C(=O)COC(=O)CCOc1cccc(C)c1)c1c(N)n(Cc2ccccc2)c(=O)[nH]c1=O	49.7%	-3.9%	.	-0.3%	.	-11.4%
CCOc1cc(/C=N/n2cnnc2)ccc1O	14.6%	17.4%	-1.5	0.7%	-3.4	-1.8%
Cc1conc1NC(c1cccs1)c1ccc2cccnc2c1O (centres undefined)	6.57µM*	1.85µM*	-3.3	-37.2%	-3.0	.
O=C(O)c1c2c(nc3ccccc13)/C(=C/c1ccc(OC(F)F)cc1)CCC2	7.0%	26.6%	22.7*	0.2%	57.9*	-4.3%
CC(C)=CCC/C(C)=C/CO	10.2%	4.0%	.	.	.	.
O=C(Nc1ccccc1)c1ccccc1OS(=O)(=O)c1ccccc1	?	16.0%	1.6	-9.7%	1.9	-12.4%
Cc1ccc(-c2csc(NC(=O)c3cccc([N+](=O)[O-])c3)n2)cc1	41.2%	60.5%	-3.0	7.3%	-2.4	9.8%
C=CCc1ccc(OCCOc2ccc(/C=N/n3cnnc3)cc2OCC)c(OC)c1	.	-1.9%	7.0	-8.0%	-13.2	-11.4%
CC1CN(C(=O)Cn2cc(S(=O)(=O)CC(=O)N(C)c3ccccc3)c3ccccc32)CC(C)O1 (centres undefined)	13.1µM*	-12.2%	-1.4	-1.7%	-12.2	9.5%
O=S(=O)(Nc1cccc(-c2nc3cccnc3s2)c1)c1ccc2c(c1)CCCC2	5.5%	17.6%	8.1	27.0%	6.1	1.0%
CCOC(=O)C1=C(C)N2C(=C(C#N)[C@@H]1c1ccc(C(=O)OC)cc1)SC[C@@]2(O)C(C)(C)C	.	13.1µM*	9.8	-15.0%	-3.7	87.8%
CCOc1cc(NC(=O)C2CC2)c(OCC)cc1NC(=O)c1cccnc1	?	-5.5%	3.7	-8.8%	-6.5	.
O=C(Nc1ccccc1)N1CCCc2ccccc21	?	16.8%	12.8	16.1%	26.5*	1.4%
Cn1c(CCNC(=O)c2ccco2)nc2ccccc21	?	26.4%	.	1.3%	.	-18.2%
CCOc1ccc(NC(=O)COC(=O)c2cccnc2)cc1	.	?	1.4	2.6%	35.2	24.1%

Compound activity deposited in PubChem by National Center for Advancing Translational Sciences (NCATS).
